# Compounds without any hit were thinned out: in the full panel of roughly 83,000, 20% have a hit.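 Note: values are percent growth. 100 is the growth of untreated cells, values between 100 and 0 indicate rising inhibition; between -100 and 0 indicates cell death.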 Unmarked numbers belong to inactive results. Activity calls are given as the source filed them. The calls were made as follows: active = growth percent below 10; inactive = the rest.
# Key:
# Test in all cases: NCI-60 one-dose screen, 48 h (100 = growth as untreated, 0 = no growth, -100 = all killed)
# Conditions in all cases: 10 µM unless noted
# BT-549 breast = system: BT-549 breast
# MDA-MB-435 melanoma = system: MDA-MB-435 melanoma
# MCF7 breast = system: MCF7 breast
# HCT-116 colon = system: HCT-116 colon
# HCC-2998 colon = system: HCC-2998 colon
# KM12 colon = system: KM12 colon
# SW-620 colon = system: SW-620 colon
Compound,growth (BT-549 breast),growth (MDA-MB-435 melanoma),growth (MCF7 breast),growth (HCT-116 colon),growth (HCC-2998 colon),growth (KM12 colon),growth (SW-620 colon)
C#CC[C@@H]1C[C@]2(C)[C@H]3CC=C4[C@H]5[C@@H](C)[C@H](C)CC[C@]5(C(=O)NCCCN5CCN(CCCN)CC5)CC[C@@]4(C)[C@]3(C)CC[C@H]2C(C)(C)[C@H]1OC(C)=O,-3.81% (active),-74.2% (active),-75.8% (active),-83.9% (active),-34.1% (active),1.28% (active),–
Nc1n[nH]c2ccc([C@@H]3Nc4c(F)cc5[nH]ncc5c4[C@H]4C5CCC(C5)[C@@H]34)cc12 (some centres not stated),27%,-11.5% (active),18.5%,7.44% (active),28.1%,10.4%,21.8%
C#CC[C@@H]1C[C@]2(C)[C@H]3CC=C4[C@H]5[C@@H](C)[C@H](C)CC[C@]5(C(=O)NCCCCCCCCN)CC[C@@]4(C)[C@]3(C)CC[C@H]2C(C)(C)[C@H]1OC(C)=O,93.7%,-62.4% (active),-80.4% (active),-99.4% (active),58.4%,0.426% (active),-61.9% (active)
Cn1nc(C(F)(F)F)cc1-c1c[nH]c(OCc2ccc(Cl)cc2)c(-c2ccc(Cl)c(C(F)(F)F)c2)c1=O,2.51% (active),1.96% (active),1.28% (active),4.49% (active),13.3%,8.85% (active),12.6%
CCc1ccc(Nc2ncnc3c2cnn3-c2cccc(Br)c2)cc1,95.8%,98%,102%,–,98.1%,106%,99.6%
C#CC[C@@H]1C[C@]2(C)[C@H]3CC[C@@H]4[C@H]5C(C(=C)C)CC[C@]5(C(=O)NCCN(CCN)CCN)CC[C@@]4(C)[C@]3(C)CC[C@H]2C(C)(C)[C@H]1OC(C)=O (some centres not stated),110%,84.8%,-59.9% (active),2.57% (active),81.1%,60%,15.2%
O=C(NC1CC1)c1ccc(-c2nc3ccc4[nH]ncc4c3c3c2CCCC3)cc1,29.5%,11.5%,38.6%,17%,51.1%,24.4%,18.7%
CC(=O)c1nn(-c2ccccc2)/c(=N\N=C\c2coc3ccc(F)cc3c2=O)s1,105%,103%,90.3%,96%,111%,101%,98.7%
C=C(CN1CC=CCC1)[C@@H]1CC[C@]2(C(=O)OC)CC[C@]3(C)[C@H](CC[C@@H]4[C@@]5(C)CC[C@H](OC(C)=O)C(C)(C)[C@@H]5CC[C@]43C)[C@@H]12,85.6%,90.7%,88.2%,86.7%,108%,78.6%,102%
CCNC(=S)N(Cc1ccccc1)Cc1ccccc1,119%,105%,107%,110%,98.3%,114%,115%
COc1c(B(O)O)cccc1-c1nc2c(F)cc3n[nH]c(C)c3c2c2c1CCCC2,21.2%,21.2%,15%,10.5%,51.7%,–,15.3%
Nc1nc2ccc([C@@H]3Nc4ccc5[nH]ncc5c4[C@H]4[C@H]5CCC(C5)[C@H]43)cc2s1,36.7%,-62.4% (active),-0.0226% (active),12.1%,49.3%,3.63% (active),-3.94% (active)
Cc1ccc(-c2cnc3sc4ccc(Cl)cc4n23)cc1,100%,105%,81.5%,89%,105%,96.5%,89.7%
O=S(=O)(NCC[C@@H]1C[C@H]1c1ccc2ccccc2c1)c1ccc(C(F)(F)F)cc1,92.5%,99.1%,91.1%,88%,101%,95.2%,98.6%
COc1ccc(/C=c2\c(=O)n(-c3ccccc3)c3nn4c(n23)=NNC42CCCCC2)cc1,97.3%,110%,96.6%,95.8%,107%,102%,103%
Cn1nc(C(F)(F)F)cc1-c1cc(Cl)c(OCc2ccc(Cl)cc2)c(-c2ccc(Cl)c(C(F)(F)F)c2)c1O,-0.385% (active),1.41% (active),3.29% (active),-11.1% (active),13.6%,7.08% (active),12.2%
C#CC[C@@H]1C[C@]2(C)[C@H]3CC[C@@H]4[C@H]5C(C(=C)C)CC[C@]5(C(=O)NCCCN5CCN(CCCN)CC5)CC[C@@]4(C)[C@]3(C)CC[C@H]2C(C)(C)[C@H]1OC(C)=O (some centres not stated),75.6%,-73.3% (active),-75.4% (active),-95.3% (active),-23.5% (active),-74.6% (active),-79.4% (active)
O=[N+]([O-])c1cccc(N=C(Nc2cccc([N+](=O)[O-])c2)c2ccccc2)c1,82%,78.4%,68.9%,58.1%,93.2%,84.2%,101%
CC(=O)O[C@H]1[C@H](CC#CC#CC[C@@H]2C[C@]3(C)[C@H]4CC=C5[C@H]6[C@@H](C)[C@H](C)CC[C@]6(C(=O)NCCCCCCCCN)CC[C@@]5(C)[C@]4(C)CC[C@H]3C(C)(C)[C@H]2OC(C)=O)C[C@]2(C)[C@H]3CC=C4[C@H]5[C@@H](C)[C@H](C)CC[C@]5(C(=O)NCCCCCCCCN)CC[C@@]4(C)[C@]3(C)CC[C@H]2C1(C)C,112%,110%,105%,97.7%,100%,89.2%,97.8%
C#CC[C@@H]1C[C@]2(C)[C@H]3CC=C4[C@H]5[C@@H](C)[C@H](C)CC[C@]5(C(=O)NCCCCN)CC[C@@]4(C)[C@]3(C)CC[C@H]2C(C)(C)[C@H]1OC(C)=O,93.8%,40%,12.2%,-56.4% (active),30%,38.3%,20.1%
C[C@@H](C[C@H](CC1CC1)c1ccccc1)c1ccc2ccccc2c1,106%,102%,108%,–,101%,103%,93.6%
COc1ccc(/C=c2\c(=O)n(-c3ccccc3)c3nn4c(=O)c(=O)[nH]nc4n23)cc1,105%,112%,102%,102%,108%,109%,106%
Brc1cccc(-n2ncc3c(Nc4ccc(-c5nnc(-c6ccccc6)o5)cc4)ncnc32)c1,101%,106%,99.5%,94.7%,100%,102%,99.5%
COc1cc(C)cc2oc3oc(=O)c(-c4csc(-c5cc6ccccc6oc5=O)n4)cc3c(=O)c12,107%,105%,101%,106%,106%,107%,105%
CN1CCN(Cc2ccc(NC(=O)c3cncc(C#Cc4ncc5ccccn45)c3)cc2C(F)(F)F)CC1,39.3%,28.1%,-6.36% (active),-51.5% (active),48.6%,4.65% (active),1.35% (active)
O=C(c1ccc(C(F)(F)F)c(Cl)c1)N(Cc1ccc(Cl)cc1)c1ccc(-c2cc(C(F)(F)F)[nH]n2)c(O)c1,14.6%,10.1%,4.31% (active),3.75% (active),13.6%,10%,17.2%
Cc1c(C)c(C)c([N+](=O)[O-])c([N+](=O)[O-])c1C,101%,88.6%,97%,109%,103%,98.1%,106%
Fc1[nH]nc2ccc([C@@H]3Nc4ccc5[nH]ncc5c4[C@H]4C5CCC(C5)[C@@H]34)cc12 (some centres not stated),53.2%,-42.5% (active),21.2%,21%,58.2%,20.7%,23.9%

# Source: PubChem BioAssay (NCI)
